The compounds below were run against T1, VCPIP1 (UniProt Q96JH7) (assay: log2 ratio of Biotin-Ahx-Ub-VS probe labelling (fragment/DMSO); higher = less target engagement (more negative = stronger competition), active = hit call of the paper (q ≤ 0.05, log2 ratio ≤ -1)). Settings: compound concentration: 200 uM; treatment time: 3 h.
T1 sequence (whole entry): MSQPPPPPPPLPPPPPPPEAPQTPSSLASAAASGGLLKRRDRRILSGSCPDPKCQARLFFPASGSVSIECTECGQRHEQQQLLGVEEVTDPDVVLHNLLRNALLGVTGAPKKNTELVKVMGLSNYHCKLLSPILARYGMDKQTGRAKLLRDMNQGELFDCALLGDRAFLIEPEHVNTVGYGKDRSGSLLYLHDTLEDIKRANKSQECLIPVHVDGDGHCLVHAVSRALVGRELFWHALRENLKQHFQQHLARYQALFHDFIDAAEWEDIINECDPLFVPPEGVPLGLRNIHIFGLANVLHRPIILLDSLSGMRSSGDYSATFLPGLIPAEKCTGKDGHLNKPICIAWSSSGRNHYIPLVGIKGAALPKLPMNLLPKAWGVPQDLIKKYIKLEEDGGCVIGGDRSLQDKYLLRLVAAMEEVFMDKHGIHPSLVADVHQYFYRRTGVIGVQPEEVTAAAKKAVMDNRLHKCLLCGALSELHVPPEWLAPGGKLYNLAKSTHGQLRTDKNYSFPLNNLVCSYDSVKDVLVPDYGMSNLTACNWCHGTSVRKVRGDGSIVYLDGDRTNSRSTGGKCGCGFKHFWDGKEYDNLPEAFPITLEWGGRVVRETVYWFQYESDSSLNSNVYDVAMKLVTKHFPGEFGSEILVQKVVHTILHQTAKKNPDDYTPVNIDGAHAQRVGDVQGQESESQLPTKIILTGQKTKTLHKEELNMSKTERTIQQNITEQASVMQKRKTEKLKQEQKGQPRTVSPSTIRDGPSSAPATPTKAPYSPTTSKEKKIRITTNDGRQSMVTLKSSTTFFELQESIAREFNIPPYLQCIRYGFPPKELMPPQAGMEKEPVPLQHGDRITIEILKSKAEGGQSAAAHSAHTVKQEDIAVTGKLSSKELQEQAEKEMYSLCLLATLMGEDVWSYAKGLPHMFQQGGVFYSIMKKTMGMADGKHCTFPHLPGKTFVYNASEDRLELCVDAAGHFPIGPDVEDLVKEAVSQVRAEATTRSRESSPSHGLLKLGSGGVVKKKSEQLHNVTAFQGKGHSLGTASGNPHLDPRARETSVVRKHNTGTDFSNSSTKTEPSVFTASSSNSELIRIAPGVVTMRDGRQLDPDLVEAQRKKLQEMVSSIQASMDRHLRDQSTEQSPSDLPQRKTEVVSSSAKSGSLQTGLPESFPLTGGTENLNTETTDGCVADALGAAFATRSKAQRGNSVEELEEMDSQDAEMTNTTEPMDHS
Procedure: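 Competitive ABPP in HEK293T cell lysate. Lysates were treated with each chloroacetamide fragment at 200 µM for 3 h, then with Biotin-Ahx-Ub-VS (0.5 µM, 1 h), NeutrAvidin-enriched and analysed by diaPASEF LC-MS/MS. Protein LFQ was median-normalised; average log2 ratio is fragment/DMSO from an unpaired t-test (n=3 treated, n=44 DMSO). Hits: q ≤ 0.05, log2 ratio ≤ -1, unique peptides ≥ 2.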

log2 ratio of Biotin-Ahx-Ub-VS probe labelling, inactive:
CNC(=O)C1CCN(C(=O)CCl)CC1 -0.28
O=C(CCl)N1CCC(c2ccn[nH]2)C1 (stereo not given) -0.333
CC(=O)C1CCCCN1C(=O)CCl (stereo not given) -0.0774
CCCn1nccc1NC(=O)CCl -0.41
O=C(CCl)NCCc1ccc(F)cc1 -0.91
O=C(CCl)NCc1noc(C2CC2)n1 -0.61
O=C(CCl)N1CCCCC12CCOCC2 -0.562
Cc1conc1C1CN(C(=O)CCl)C1 -0.949
Cl.O=C(CCl)N1CCn2cncc2C1 -0.196
Cc1ncsc1CCNC(=O)CCl 0.0583
O=C(CCl)N1CCC[C@@H]1c1ccon1 -0.499
O=C(CCl)N(Cc1ccsc1)C1CC1 -0.642
O=C(CCl)N1CCOCC1C1CC1 (stereo not given) -0.493
Cl.Cn1ncc2c1CC(NC(=O)CCl)CC2 (stereo not given) -0.665
Cc1ccc(N(C(=O)CCl)C2C=CS(=O)(=O)C2)cc1 (stereo not given) -0.0885
O=C(CCl)N1CCN(C(=O)N2CCCCC2)CC1 -0.906
Cc1cccnc1NC(=O)C1CCN(C(=O)CCl)CC1.Cl -0.543
O=C(CCl)N1CCC(C(=O)N2CCCC2)CC1 -0.191
O=C(CCl)NC1CCCCNC1=O (stereo not given) -0.603
Cc1ncc2c(n1)CCN(C(=O)CCl)C2 0.323
O=C(CCl)N1CC2(CCOCC2)C1 -0.356
O=C(CCl)N1c2ccccc2NC(=O)C12CCCC2 -0.744
O=C(CCl)NC1(c2ccc3c(c2)OCCO3)CCCC1 -0.7
O=C(CCl)N1CCC(=C(F)CO)C1 -0.129

log2 ratio of Biotin-Ahx-Ub-VS probe labelling, active:
O=C(CCl)NCC1(c2ccccc2)CC1 -2.43
O=C(CCl)N1CCC(O)(Cc2ccc(F)cc2)C1 (stereo not given) -2.24
Cc1ccc(-c2nnc(C)[nH]2)c(NC(=O)CCl)c1 -2.55
O=C(CCl)Nc1cc(Cl)ccc1-n1cncn1 -1.26
O=C(CCl)N[C@H]1CC[C@@H](CO)CC1 -1.4
CN(CCc1ncc(Br)cn1)C(=O)CCl.Cl -2.5
Cc1cccn2cc(CCNC(=O)CCl)nc12.Cl -1.07
O=C(CCl)N1CCc2[nH]c3ccccc3c2C1 -2.89
Cc1cccc(N2CCC(NC(=O)CCl)C2=O)c1 (stereo not given) -1.91
Cc1ccc(CNC(=O)CCl)nc1C.Cl -2.09
Cl.O=C(CCl)NCCc1ncc(F)cc1F -1.69
Cc1ccc(C(=O)NCCNC(=O)CCl)cc1 -2.4
Cc1ccccc1CN(C)C(=O)CCl -1.46
O=C(CCl)NCCc1ccc2c(c1)OCCO2 -2.55
N#Cc1ccc(CNC(=O)CCl)cc1 -1.31
O=C(CCl)Nc1cc2c(cc1Cl)OCCCO2 -2.71

— the supplement of paper PMC11732987, “Enantioselective OTUD7B fragment discovery through chemoproteomics screening and high-throughput optimisation” (Communications Chemistry, 2025)
